Measured values taken from PubChem BioAssay AID1159580 (chemical genetic matrix, 2015).
The whole screen tested about 5,500 compounds, of which about 2,000 (36%) were called active. Not shown: some 18% with an inconclusive outcome. Rule as the data show it: active = normalized growth mostly below about 0.91 (no sharp cut-off); inconclusive = no clear call, values can overlap the other calls; inactive = mostly above about 0.92. This is one part of the list.

Assay: chemical genetic growth profiling, strain panel (AID 1159580);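 also: tested at 20 µM; growth read once vehicle control cultures reached saturation at 30 °C; 1 = growth at the plate median or of vehicle wells; lower values mean less growth of the strain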
Settings: growth OD

Measured: normalized growth

COc1ccc(C(C)=O)cc1CSC(=NS(=O)(=O)c1ccccc1)Nc1cccc(F)c1
inactive: S. cerevisiae deletion strains, locus YAL013W, strain DEP1, active compounds read low 1.01 | S. cerevisiae deletion strains, locus YBR229C, strain ROT2, active compounds read low 0.993 | S. cerevisiae deletion strains, locus YDL101C, strain DUN1, active compounds read low 0.988 | S. cerevisiae deletion strains, locus YDL134C, strain PPH21, active compounds read low 0.994 | S. cerevisiae deletion strains, locus YDR150W, strain NUM1, active compounds read low 0.913 | S. cerevisiae deletion strains, locus YEL061C, strain CIN8, active compounds read low 0.974 | S. cerevisiae deletion strains, locus YGR078C, strain PAC10, active compounds read low 1.02 | S. cerevisiae deletion strains, locus YHR030C, strain SLT2, active compounds read low 0.944 | S. cerevisiae deletion strains, locus YHR087W, strain rtc3, active compounds read low 0.981 | S. cerevisiae deletion strains, locus YJR043C, strain POL32, active compounds read low 1.01 | S. cerevisiae deletion strains, locus YJR075W, strain HOC1, active compounds read low 0.981 | S. cerevisiae deletion strains, locus YKL190W, strain CNB1, active compounds read low 0.984 | S. cerevisiae deletion strains, locus YLR039C, strain RIC1, active compounds read low 0.876 | S. cerevisiae deletion strains, locus YLR058C, strain SHM2 (second series), active compounds read low 1 | S. cerevisiae deletion strains, locus YLR085C, strain ARP6, active compounds read low 0.921 | S. cerevisiae deletion strains, locus YLR262C, strain YPT6, active compounds read low 0.915 | S. cerevisiae deletion strains, locus YML094W, strain GIM5, active compounds read low 0.973 | S. cerevisiae deletion strains, locus YMR219W, strain ESC1, active compounds read low 0.999 | S. cerevisiae deletion strains, locus YMR263W, strain SAP30, active compounds read low 0.998 | S. cerevisiae deletion strains, locus YMR307W, strain GAS1, active compounds read low 0.737 | S. cerevisiae deletion strains, locus YNL153C, strain GIM3, active compounds read low 1.03 | S. cerevisiae deletion strains, locus YNL298W, strain CLA4 (second series), active compounds read low 0.963 | S. cerevisiae deletion strains, locus YNL322C, strain KRE1, active compounds read low 0.98 | S. cerevisiae deletion strains, locus YNR030W, strain Alg12, active compounds read low 0.952 | S. cerevisiae deletion strains, locus YPL055C, strain LGE1, active compounds read low 1.02 | S. cerevisiae deletion strains, locus YPL241C, strain CIN2, active compounds read low 0.983 | S. cerevisiae deletion strains, locus YPR135W, strain CTF4, active compounds read low 1.03 | S. cerevisiae strains, strain wild type, active compounds read low 0.988
